Assay results: PubChem BioAssay (NCATS)
Several values for one entry are separate records, joined by “and”; a condition that tells them apart may be missing. Identical values can stand only once. Records with an inconclusive call do not appear. Activity calls are given as the source filed them. Unless noted, calls follow the shape of the dose curve; as a rule, active = well fitted curve in the direction sought with a large enough effect; inconclusive = small, poorly fitted or top-dose-only effect, or another doubt; inactive = no such curve, though single readings can be large; an effect the other way counts as inactive or inconclusive.

What was measured:
[1] = target: T1, Hexokinase-4 (Homo sapiens) + Glucokinase regulatory protein (Homo sapiens) (UniProt P35557+Q14397); experiment: qHTS assay for inhibitors of recombinant human GCK-GKRP interaction: Diaphorase-coupled assay (AID 743205)
T1 sequence (P35557 whole entry, looked up): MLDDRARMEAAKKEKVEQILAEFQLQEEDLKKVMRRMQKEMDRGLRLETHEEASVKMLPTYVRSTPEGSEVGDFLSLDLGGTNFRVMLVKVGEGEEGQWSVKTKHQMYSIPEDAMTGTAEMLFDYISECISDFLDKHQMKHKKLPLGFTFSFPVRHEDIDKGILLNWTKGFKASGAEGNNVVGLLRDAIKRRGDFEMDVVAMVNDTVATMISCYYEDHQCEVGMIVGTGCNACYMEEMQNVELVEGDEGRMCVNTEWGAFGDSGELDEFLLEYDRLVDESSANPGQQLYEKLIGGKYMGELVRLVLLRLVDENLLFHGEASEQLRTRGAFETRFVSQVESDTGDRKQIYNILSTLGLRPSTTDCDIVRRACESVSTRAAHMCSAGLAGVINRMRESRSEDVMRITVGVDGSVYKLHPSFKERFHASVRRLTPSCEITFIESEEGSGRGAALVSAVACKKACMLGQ
T1 sequence (Q14397 whole entry, looked up): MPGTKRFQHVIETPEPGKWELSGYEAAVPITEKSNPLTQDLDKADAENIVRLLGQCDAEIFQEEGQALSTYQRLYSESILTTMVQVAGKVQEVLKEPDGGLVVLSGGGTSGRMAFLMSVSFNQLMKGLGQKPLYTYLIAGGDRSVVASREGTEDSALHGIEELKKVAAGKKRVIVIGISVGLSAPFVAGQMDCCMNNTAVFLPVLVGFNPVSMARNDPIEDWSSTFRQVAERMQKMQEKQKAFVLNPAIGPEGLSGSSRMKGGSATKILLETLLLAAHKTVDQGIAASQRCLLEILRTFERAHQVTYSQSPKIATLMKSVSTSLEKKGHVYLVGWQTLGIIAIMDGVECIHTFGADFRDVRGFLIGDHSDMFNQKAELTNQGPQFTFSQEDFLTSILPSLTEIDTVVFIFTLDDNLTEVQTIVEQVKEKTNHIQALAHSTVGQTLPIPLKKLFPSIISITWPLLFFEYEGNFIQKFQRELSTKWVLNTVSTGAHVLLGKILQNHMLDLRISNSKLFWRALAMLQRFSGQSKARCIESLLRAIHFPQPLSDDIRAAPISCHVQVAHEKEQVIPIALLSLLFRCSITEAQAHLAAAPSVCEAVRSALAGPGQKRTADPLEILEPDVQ
Summary of the method: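 Resorufin fluorescence (525/590 nm), read each minute over 30 min, reports GCK activity coupled via G6PDH and diaphorase. Reaction: 10 nM GST-GCK, 10 nM FLAG-GKRP, 5 mM glucose, 0.4 mM ATP, 0.15 mM NADP+, 0.1 mM resazurin.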

[2] = target: T1, Hexokinase-4 (Homo sapiens) + Glucokinase regulatory protein (Homo sapiens); experiment: qHTS assay for inhibitors of recombinant human GCK-GKRP interaction: ADP-Glo assay (AID 743206);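 also: plate controls were DMSO plus enzyme for no effect and no enzyme for full effect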
Summary of the method: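 GST-GCK and FLAG-GKRP (15 nM each in the dispensed mix, with 2 uM S6P) react with 0.4 mM ATP and 5 mM glucose (final) in Hepes pH 7.6 for 60 min at room temperature. ADP is measured by ADP-Glo luminescence.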

[3] = target: T1, Hexokinase-4 (Homo sapiens) + Glucokinase regulatory protein (Homo sapiens); experiment: qHTS assay for inhibitors of recombinant human GCK-GKRP interaction: HTRF assay (AID 743207);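 also: 0% = DMSO with GCK present and -100% = DMSO wells lacking GCK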
Summary of the method: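 HTRF read-out (ex 320 nm; 615/665 nm emission) after 60 min RT equilibration of 5 nM GST-GCK, 5 nM FLAG-GKRP, 2 uM S6P, compound and anti-FLAG/anti-GST detection antibodies; signal normalized between DMSO wells with and without GCK.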

[4] = qHTS assay for measurement of the activity of small molecule inhibitors on Zika virus induced Caspase-3 activity in human iPSC derived neural progenitor cells (hNPCs) (AID 1224857); also: % of control where 0% means no effect; nearly all actives have a fitted effect of over 65% in size
Summary of the method: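 Percent inhibition of virus-induced caspase-3/7 luminescence (Caspase-Glo), scaled between uninfected cells and Zika-infected cells. hNPCs received compound 1 hr before ZIKV at 2 FFU/cell, with 6 hours infection at 37 C.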

[5] = qHTS assay for measurement of the activity of small molecule inhibitors on Zika virus induced Caspase-3 activity in human astrocytoma cells (AID 1224859);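 also: plate controls were ZIKV-infected untreated cells for no effect and uninfected cells for full effect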
Summary of the method: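 Luminescent caspase-3/7 read-out (30 min reagent, room temperature) in human SNB-19 cells infected 6 h with ZIKV (2 FFU/cell) after 1 h compound pre-incubation; Data were normalised to uninfected and infected wells.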

[6] = qHTS Assay for Identifying Gametocytocidal Compounds (AID 743244);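 also: % is scaled to controls: 0 for no effect and ±100 for the full control effect; actives lower the fluorescent signal which means gametocytes are killed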; settings: P. falciparum 3D7 stage III-V gametocytes, alamarBlue, 72 h; max response: hits give low values
Summary of the method: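 Viability read-out was resazurin reduction (alamarBlue, 24 h) measured at Ex 525/Em 598 nm. Beforehand, late-stage (III-V) 3D7 P. falciparum gametocytes at 20,000 cells/well were incubated with compound 72 h at 37C under 5% CO2.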

[7] = qHTS assay for small molecule agonists of the antioxidant response element (ARE) signaling pathway measured by Nrf2-dependant transcriptional activity - cell viability counter screen (AID 720653; active = well fitted curve in the direction sought with a large enough effect in the repeat runs; an effect the other way counts as inactive or inconclusive; also: % is scaled to controls: 0 for no effect and ±100 for the full control effect); settings: ARE-bla HepG2 viability, CellTiter-Glo ATP luminescence, 16 h; max response: hits give low values
Summary of the method: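 ARE-bla HepG2 cells (2,000/well) rested 5 hrs at 37C/5% CO2, then exposed to compounds in DMSO for 16 hrs. Viability was read in the same wells as intracellular ATP by luminescence, 30 min at room temperature after reagent addition.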

[8] = qHTS assay for cell viability of the p53RE-bla HCT-116 cell line (AID 743292); also: % is scaled to controls: 0 for no effect and ±100 for the full control effect; nearly all actives have a fitted effect of over 55% in size
Summary of the method: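 Viability of compound-treated p53RE-bla HCT-116 cells is taken from ATP-dependent luciferase luminescence. Treatment lasts 16 h at 37 C after a 5 h settling period; detection follows 30 min at room temperature.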

O=C(NCCN1CCOCC1)c1ccc(Cl)cc1
inactive: outcome [1] | outcome [2] | outcome [3] | Potency [4] | Potency [5]

CC(C)NCC(O)COc1cccc2[nH]ccc12 (stereo not drawn)
inactive: max response [6] 5.47% and 6.31% | Potency [4] | Potency [5]

CN(C)CCC(c1ccccc1)c1ccccn1 (stereo not drawn)
inactive: max response [7] -6.47% | outcome [1] | outcome [2] | outcome [3] | max response [6] 15.2% | Potency [8] | Potency [5]

O=C1NCC2(CCN(CCc3ccccc3)CC2)O1
inactive: outcome [1] | outcome [2] | outcome [3] | Potency [4] | Potency [5]

COc1ccccc1N1CCN(CCCNc2cc(=O)n(C)c(=O)n2C)CC1
inactive: outcome [1] | outcome [2] | outcome [3] | Potency [4]

CCN1CCC[C@H]1CNC(=O)c1cc(S(N)(=O)=O)ccc1OC
inactive: outcome [1] | outcome [2] | outcome [3] | max response [6] 11.5% and 6.55% | Potency [4]

O=C(O)Cc1cccc2ccccc12
inactive: max response [7] -3.63% and 1.79% | Potency [8] | Potency [5]

O=C(O)c1cc(-c2ccccc2)nc2ccccc12
inactive: max response [7] -16.1% | max response [6] 4.65% and 33.8% | Potency [8] | Potency [4] | Potency [5]

CCCCC1C(=O)N(c2ccccc2)N(c2ccccc2)C1=O
inactive: max response [7] 4.44% and 1.83% | outcome [1] | outcome [2] | outcome [3] | Potency [8] | Potency [4] | Potency [5]

CC[C@]1(O)C[C@@H]2CN(CCc3c([nH]c4ccccc34)[C@@](C(=O)OC)(c3cc4c(cc3OC)N(C)[C@H]3[C@@](O)(C(=O)OC)[C@H](OC(C)=O)[C@]5(CC)C=CCN6CC[C@]43[C@@H]65)C2)C1
inactive: Potency [4]

CCN(CC)CCOC(=O)c1ccc(N)cc1
inactive: outcome [1] | outcome [2] | outcome [3] | Potency [4] | Potency [5]

CC(=O)c1ccc(S(=O)(=O)NC(=O)NC2CCCCC2)cc1
inactive: max response [7] 2.45% and -5.62% | outcome [1] | outcome [2] | outcome [3] | max response [6] -4.23% and -12.4% | Potency [8] | Potency [4] | Potency [5]
